# “And” between values parts separate entries of the source, which are not always exact repeats. Equal values may be shown once. The campaign covered roughly 420,000 compounds. About 50,000 (12%) were called active. Not shown: some 26% with an inconclusive outcome. The entries come from a sample that favours actives as a whole. Unmarked numbers belong to inactive results. The call rests on the fitted dose curve; in most records, active means well fitted inhibition curve with a large enough effect; inconclusive means small, poorly fitted or top-dose-only effect; inactive means flat fitted curve, though single readings scatter.
# Test: qHTS for Inhibitors of human tyrosyl-DNA phosphodiesterase 1 (TDP1): qHTS in cells in presence of CPT; further: nearly all actives have a fitted effect of over 55% in size
# Conditions: chicken DT40 Tdp1-/-;hTDP1 cells + 20 nM CPT, ATP luminescence, 48 h; series mostly up to 46.2 µM; activity change, negative = growth inhibition: at the top concentration
# From the text: Human tyrosyl-DNA phosphodiesterase 1 (TDP1) is a novel repair gene, and we propose to use it as a new target for anticancer drug development. TDP1 is not an essential protein, but under treatment with topoisomerase I poison (camptothecin: CPT), TDP1 works as a critical factor for cell survival. To directly identify novel TDP1 inhibitors active in a cellular environment, we have knocked-out the Tdp1 gene in chicken DT40 cells (Tdp1-/-) and generated a complemented counterpart cells that contains a stable transfection of the human TDP1 gene (Tdp1-/-;hTDP1 cells). For the primary screen, Tdp1-/-;hTDP1 cells will be exposed to small molecules in the presence or absence of CPT, and their growth kinetics will be evaluated after 48 hours by measuring ATP activity. […] The hit compounds will then be evaluated in the presence or absence of CPT using Tdp1-/- cells. […] In tertiary assays, biochemical gel-based assays will be used to assess whether the hit compounds specifically target TDP1. To this end, we have screened this cell line against the MLSMR in two primary screens. In one screen we add CPT and in the other we screen in the absence of CPT; this AID represents the screen where CPT was present. NIH Chemical Genomics Center [NCGC] NIH Molecular Libraries Probe Centers Network [MLPCN] MLPCN Grant: MH095538 Assay Submitter (PI): Yves Pommier, NCI
# DT40-hTDP1 cells with 20 nM Camptothecin (add 20 microL of 1 mM CPT stock in 1 L of cell culture medium) were dispensed at 400 cells/5microL/well in tissue culture treated 1536-well white wall/solid bottom assay plates (Greiner Bio-One North America, NC, U.S.A.) using a Multidrop Combi 8 channel dispenser (Thermo Fisher, Waltham, MA, USA). 23 nL compounds and controls were transferred using the pin tool (Kalypsys, San Diego, CA, USA) to the assay plates. The assay plates were then incubated at 37 masculineC for a minimum 48 hr. Three microL of Cell Titer Glo solution was added to the plates and incubated at RT in dark for 30 min. Luminescence was read using ViewLux (Perkin Elmer) with 1 sec exposure slow speed, high gain and 2x binning.
# On the % scale 0 is the no-effect control and ±100 the full control effect; potency means the concentration at half of the fitted maximal effect.
Compound,Potency,"activity change, negative = growth inhibition"
CC[N+](C)(CC)CCC[n+]1c(-c2ccccc2)c2cc(N)ccc2c2ccc(N)cc21,2.58 µM (active),
c1ccc(N2Cc3ccccc3-n3nncc3C2)nc1,,-11.6%
CC(C)(Cc1c[nH]c2ccc(Cl)cc12)NCCOc1ccccc1OCC1CC1,21.1 µM (active) and 6.51 µM (active),
CN1CCC(N(C)Cc2cccnc2)CC1,,10.3%
COc1cc2[nH]c(C)c(CCN3CCN(c4ccccc4)CC3)c2cc1OC,7.94 µM (active),
COc1cccc(C(=O)N2C[C@H]3C[C@@H](C2)c2cccc(=O)n2C3)c1,,3.04%
CNC(=O)Nc1ccc(C(O)(C(=O)OC)C(F)(F)F)cc1 (stereo not drawn),,6.05%
Cc1ccc(NC(=O)CN(C)CC(=O)Nc2cccc(F)c2)cc1[N+](=O)[O-],1.84 µM (active),
CC(C)(C)[C@]1(O)C[C@@H]2OC(=O)C[C@@]23C(=O)O[C@@H]2OC(=O)[C@H](O)[C@]213,inactive,
COC(=O)N1C(c2ccccc2)C1c1ccccc1 (stereo not drawn),,1.25%
COc1cc(C(=O)N2Cc3ccc(Br)cc3-n3nncc3C2)cc(OC)c1OC,,-22.5%
COC(=O)[C@@H]1C(OC(=O)c2ccccc2)CC2CCC1N2C (stereo partly drawn),,-19.5%
Cc1cccc2c3c(ccc12)C1=C(C(=O)C3=O)C(C)CO1 (stereo not drawn),4.11 µM (active),
CC1CC=CCC12C(=O)NC(=S)NC2=O (stereo not drawn),,-9.4%
CN(C)C(=O)Oc1cc(OC(=O)N(C)C)cc(C(O)CNC(C)(C)C)c1 (stereo not drawn),inactive,
CCCOC(=O)C1C2c3ccccc3C(c3ccccc32)C1C(=O)O (stereo not drawn),,1.5%
CNC(=O)N(C)c1nnc(C(C)(C)C)s1,inactive,
CSc1ccc(C(=O)C2CCCN(Cc3ccn[nH]3)C2)cc1 (stereo not drawn),,1.2%
CN(Cc1cccc2ncccc12)C(=O)c1cnn(-c2nccc(-c3ccccc3F)n2)c1C1CC1,5.17 µM (active),
CC1N=C(N)OC1c1ccccc1 (stereo not drawn),,-27.9% [at 92.5 µM]
CN(C)C(=O)Oc1ccc(OCc2cccc[n+]2C)cc1,,10.1%
CCC(C)(O)C(=O)OC1C(=O)OC2CC3C(C)=CC(=O)C(O)C3(C)C3C4(O)OCC23C1C(C)C4O (stereo not drawn),0.116 µM (active),
C/C=C/CC1(CC)C(=O)NC(=S)NC1=O,,0.869%
COc1ccc(CCn2c(O)c(C=NCCCn3ccnc3)c(=O)[nH]c2=O)cc1OC,,20.8%
NS(=O)(=O)c1ccc(CCNC(=O)c2ccc(Cl)c(S(=O)(=O)N3CCCCCC3)c2)cc1,20.6 µM (active),

Compound,Potency,"activity change, negative = growth inhibition"
CCOP(=O)(OCC)C(O)c1ccc(OC)cc1OC (stereo not drawn),,5.05%
Oc1ccc2c3c1OC1[C@H](O)CC[C@@]4(O)[C@@H](C2)N(CC2CC2)CC[C@]314 (stereo partly drawn),inactive,
CC(=CCOc1ccc2ccc(=O)oc2c1)C1=CC(=O)C(C)(C)O1,5.8 µM (active),
COc1ccc(-n2c(-c3ccccc3)nc3ccccc3c2=O)cc1,18.4 µM (active),
C[C@]12CCC3C(CC[C@H]4C[C@@H](O)CC[C@]34C)C1CC[C@@H]2O (stereo partly drawn),,-6.05%
CC12CN3CC(C)(CN(C1)C3c1cccs1)C2 (stereo not drawn),,-8.6%
COC1=CC=C2[C@H]3Cc4ccc(OC)c5c4[C@@]2(CCN3C)C1O5 (stereo partly drawn),,-2%
CC(Cc1ccccc1)NC=O (stereo not drawn),inactive,
CCN1CC2C3CCC(C)(O3)C2C1 (stereo not drawn),,3.51%
CC(=O)Nc1ccc(C(=O)C(Cc2ccccc2)N(C)C)cc1 (stereo not drawn),,-14.9%
CN(C)S(=O)(=O)c1cc(C(=O)N2CCC(C(=O)O)(c3ccccc3)CC2)ccc1Cl,,7.77%
CCN1CCN(C(=O)Cc2coc3cc(C)cc(C)c23)CC1,,-4.61%
CC12CCC3C(CCC4CC(=O)CCC43C)C1CC(=NO)C2=O (stereo not drawn),,-29.9%
C#C[C@]1(OC(=O)CCCCCC)CC[C@H]2[C@@H]3CCC4=CC(=O)CC[C@@H]4[C@H]3CC[C@@]21C,,12.4%
O=C(Nc1cccc(OC(=O)N2CCCCC2)c1)N1CCOCC1,,-15.1%
CCOP(=O)(OCC)C(NC(=O)NC)C(N)=O (stereo not drawn),,1.31%
O=c1c2ccccc2nc(/C=C/c2ccc(F)cc2)n1-c1ccccc1O,23.1 µM (active),
CC(C)(c1ccc(OC[C@@H]2CO2)cc1)c1ccc(OC[C@H]2CO2)cc1,10.6 µM (active),
CC/C(=N\NC(=O)c1ccccc1O)c1c(O)n(Cc2ccccc2)c(=O)[nH]c1=O,,-27.5%
COc1ccc(Cn2c(O)c(/C=C3/C=CC=N3)c(=O)[nH]c2=O)cc1,20.6 µM (active),
O=C(CCCn1c(=O)[nH]c2cc(Cl)ccc2c1=O)N1CCC2(CC1)OCCO2,,-18.1%
CC(C)c1ccc(OCC(=O)N2CCN(C)CC2)c(Br)c1,,-2.53%
Cc1cc2ccccn2c1C(C[N+](=O)[O-])c1c(F)cccc1Cl (stereo not drawn),18.4 µM (active),
CCOCCc1c(O)[nH]c(=S)[nH]c1=O,,-0.279%
C[C@@H]1C[C@@H]2O[C@H]2/C=C\C=C\C(=O)Cc2c(Cl)c(O)cc(O)c2C(=O)O1,0.0411 µM (active),

Compound,Potency,"activity change, negative = growth inhibition"
Cc1cc(-c2ccc(N)c(C)c2)ccc1N,,-21.4%
Cc1nc2nc(C)c(CCC(=O)N3CCC4(CC3)OCCO4)c(C)n2n1,,-1.59%
Cc1ccc(N2C(=O)NC(=O)C(CCc3ccncc3)(Cc3cccc(Cl)c3Cl)C2=O)cc1 (stereo not drawn),,-5.48%
CCCCn1c(O)c(C(CC)=NCc2ccco2)c(=O)[nH]c1=O,,-6.03%
CC(=O)OC1C2(CC3N4C(=O)C5(CO)SSC4(CC31O)C(=O)N5C)OC(C)C(C)(C)C2=O (stereo not drawn),0.146 µM (active),
Cn1c(O)c(C=NCCN2CCNCC2)c(=O)n(C)c1=O,,-0.667%
NCCc1ccc(S(=O)(=O)F)cc1,,-19.2%
COc1ccc(-c2nc(CS(=O)CC(=O)N3CCC4(CC3)OCCO4)c(C)o2)cc1 (stereo not drawn),,-11.2%
COC(=O)C1=C(c2ccc(F)cc2OCc2ccccc2)C[C@@H]2CC[C@H]1N2C(=O)NCc1ccc(Cl)cc1,20.6 µM (active),
C[C@H]1CN([C@@H](C)CO)C(=O)CCCn2nncc2CO[C@H]1CN(C)C(=O)Oc1ccccc1,,-12.4%
CCC(=O)OC(Cc1ccccc1)(c1ccccc1)C(C)CN(C)C (stereo not drawn),,-3.39%
O=C(CN1CCCC1=O)NCCc1ccccc1,,2.72%
CN(C)C(=O)Oc1ccc(NC(=O)N2CCOCC2)cc1,,-0.201%
COc1cc([C@@H]2c3cc4c(cc3[C@H](OC(C)=O)[C@H]3COC(=O)[C@H]23)OCO4)cc(OC)c1OC,0.0794 µM (active),
CCc1ccccc1NC(=O)c1sc2nc3c(cc2c1N)CN(Cc1ccccc1)CC3,7.31 µM (active),
CC1=CC(=O)C2=C(C)C[C@H](O)[C@H]3[C@H](C)C(=O)O[C@@H]3C12 (stereo partly drawn),,-1.15%
C[C@]12CCC3C(CC[C@H]4[C@H](O)[C@H](O)CC[C@]34C)C1CCC2=O (stereo partly drawn),16.4 µM (active),
CN(C)C1C(=O)C(C(N)=O)=C(O)[C@@]2(O)C(=O)C3=C(O)c4c(O)cccc4[C@@](C)(O)C3C[C@@H]12 (stereo partly drawn),21.1 µM (active),
COCCNC(=O)CN1C2CCC1CC(O)(c1cccnc1)C2 (stereo not drawn),,12.8%
CCCCOc1ccc(C(=O)N2CC(=O)Nc3ccc(Br)cc3C2c2ccc(F)cc2)cc1 (stereo not drawn),23.1 µM (active),
ClC(Cl)(Cl)c1ccccc1,,-17.5%
O=c1[nH]c(=O)n(-c2ccc(F)cc2)c(O)c1C=NCCN1CCCCC1,,11.7%
CC[C@H]1CN2CCc3cc(OC)c(OC)cc3[C@@H]2C[C@@H]1C[C@H]1NCCc2cc(OC)c(OC)cc21,188 nM (active) and 146 nM (active),
O=c1c2ccccc2nc(-c2ccccc2)n1-c1ccccn1,,-16.3%
Cc1cccc(-n2c(O)c(C=NC34CN5CN(CN(C5)C3)C4)c(=O)[nH]c2=O)c1,,6.92%

Compound,Potency,"activity change, negative = growth inhibition"
CCN1C[C@]2(COC)C(O)C[C@H](OC)[C@@]34C5C[C@]6(O)C(OC)C(O)[C@](OC(C)=O)(C5C6OC(=O)c5ccccc5)C(C(OC)C23)C14 (stereo partly drawn),,-7.7%
COC(=O)C1=C(c2ccc(C(C)=O)cc2)C[C@@H]2CC[C@H]1N2C(=O)NCCNC(C)=O,,4.65%
Cc1ccc(P(=S)(c2ccc(C)o2)N2CCOCC2)o1,,-13.2%
COC(=O)C1=C(c2ccc(Cl)c(C(F)(F)F)c2)C[C@@H]2CC[C@H]1N2C(=O)NC1CC1,14.6 µM (active),
CN1CCN(/N=C/c2c[nH]c3ccccc23)CC1,,5.45%
O=C(NC(=S)N1C[C@H]2C[C@H](C1)c1cccc(=O)n1C2)c1ccc(F)cc1,,5.87%
CC1CCC(N(C)C2CCN(C)CC2)CC1 (stereo not drawn),,-14.5%
CNCC[C@H](Oc1ccc(C(F)(F)F)cc1)c1ccccc1,7.5 µM (active),
CCOC(=O)C1(Cc2ccc(Cl)cc2)CCN(C(C)CCn2cccn2)CC1 (stereo not drawn),,-24.1%
CC1=C2C(=O)C3C(CC=C4CC(OC5OC(O)C(O)C(O)C5CO)CCC43C)C2CCC12OC1CC(C)CNC1C2C (stereo not drawn),,2.43%
OC1/C(=C/c2ccc(C(F)(F)F)cc2)N2CCC1CC2 (stereo not drawn),,-15%
NCC(O)c1ccc(O)cc1 (stereo not drawn),inactive,
O=C1CC(=O)N(Cc2ccccc2)C(=O)N1CCCCCCN1C(=O)CC(=O)N(Cc2ccccc2)C1=O,,20.6%
CCOP(=S)(OCC)SCOC(=O)NCC(=O)OC,,-6.7%
CC(=NCC1CCCO1)c1c(O)n(-c2ccccc2)c(=O)[nH]c1=O (stereo not drawn),,-10.4%
O=C(NCC(c1cccnc1)N1CCN(c2ccccc2)CC1)Oc1ccccc1 (stereo not drawn),,-17.7%
O=[N+]([O-])c1cnc2ccc3ccccc3c2c1,,6.91%
COc1c(O)ccc2c1-c1c3c(cc4c1C(C2)N(C)CC4)OCO3 (stereo not drawn),,1.12%
CC(=O)c1ccc(S(=O)(=O)N2CCN(c3nc4c(C)c(C)ccc4cc3C#N)CC2)cc1,7.08 µM (active),
O=C(N/N=C/c1c(O)n(C2CC2)c(=S)[nH]c1=O)c1ccccc1,,-2.43%
C1CC[C@H]([C@@]23C[C@H](C[C@H]4CCCN[C@H]42)[C@@H]2CCCCN2C3)NC1,,-5.16% [at 9.04 µM]
COC([CH2][Hg])CNC(=O)c1ccccc1OCC(=O)O (stereo not drawn),1.06 µM (active),
OC[C@@H]1CN(Cc2ccncc2)C[C@H](n2cnc3c(N4CCN(c5ccccc5)CC4)ncnc32)O1,2.06 µM (active),
